# In PubChem BioAssay:
# A number with no mark means an inactive call. For some assays here: Measured potencies and affinities stand elsewhere. Activity calls are given as the source filed them. Unless noted, no rule for the calls is given here.
# Columns and labels:
# [1] = antimalarial activity against Dd2 strain (AID 2302;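 active = growth inhibition above 50% at the single 2 µM test dose, taken to imply half-maximal potency below 2 µM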;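 also: 0% = DMSO untreated growth and 100% = chloroquine plus artemisinin killed control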); details: P. falciparum Dd2 in RBCs, LDH growth readout, 72 h; at 2 µM; active compounds read high
# [2] = human hepatoma cell viability loss – ATP luminescence, cytotoxicity control for P. falciparum antimalarial project, primary screen (AID 2303;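 active = inhibition above 50%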;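 also: 0% = DMSO wells and 100% = digitonin-killed cells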); details: HepG2 viability, 24-48 h, at 10 µM, active compounds read high
# [3] = target: L-lactate dehydrogenase (Plasmodium falciparum (isolate CDC / Honduras)) (UniProt Q27743); assay: PfLDH activity inhibition – cell lysate, 3D7 strain, counter-screen for P. falciparum growth inhibition project (AID 2304);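 also: 0% = vehicle and 100% = reference inhibitor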; details: P. falciparum 3D7 crude extract, LDH APAD/NBT absorbance; at 2 µM; active compounds read high
# [4] = inhibition of 3D7 malaria parasite growth – strain 3D7 (AID 2306);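 also: 0% = DMSO wells and 100% = chloroquine plus artemisinin control wells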; details: P. falciparum 3D7 erythrocytic growth, LDH absorbance, 72 h; at 2 µM; active compounds read high
# [5] = target: Calcium-dependent protein kinase 1 (Plasmodium falciparum (isolate 3D7)) (UniProt P62344); assay: PfCDPK1 kinase inhibitors, biochemical, TCAMS library (AID 1159585; cut-off not given, nearly all actives have IC50 up to about 0.98 µM;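 also: inhibitors leave more ATP so luminescence rises with inhibition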); details: recombinant PfCDPK1, Kinase-Glo ATP depletion luminescence
# [6] = target: Plasmodium falciparum protein kinase 6 (PK6, PF3D7_1337100) (UniProt Q8IDW1); assay: PfPK6 kinase inhibitors, biochemical, TCAMS library (AID 1159586); details: recombinant PfPK6, Kinase-Glo ATP depletion luminescence
# [7] = target: Protein kinase 7 (PK7), Plasmodium falciparum 3D7 (PF3D7_0213400) (UniProt Q7YTF7); assay: inhibition of Plasmodium PK7 catalytic activity – biochemical, TCAMS antimalarial set, Kinase-Glo luminescence (AID 1159587); details: recombinant PfPK7, Kinase-Glo ATP depletion luminescence
# [8] = target: Calcium-dependent protein kinase 4 (Plasmodium falciparum (isolate 3D7)) (UniProt Q8IBS5); assay: PfCDPK4 kinase inhibitors, biochemical, TCAMS library (AID 1159588; cut-off not given, nearly all actives have IC50 up to about 0.91 µM); details: recombinant PfCDPK4, Kinase-Glo ATP depletion luminescence
# Chain of Calcium-dependent protein kinase 4 (Plasmodium falciparum (isolate 3D7)) (Q8IBS5 whole entry, looked up): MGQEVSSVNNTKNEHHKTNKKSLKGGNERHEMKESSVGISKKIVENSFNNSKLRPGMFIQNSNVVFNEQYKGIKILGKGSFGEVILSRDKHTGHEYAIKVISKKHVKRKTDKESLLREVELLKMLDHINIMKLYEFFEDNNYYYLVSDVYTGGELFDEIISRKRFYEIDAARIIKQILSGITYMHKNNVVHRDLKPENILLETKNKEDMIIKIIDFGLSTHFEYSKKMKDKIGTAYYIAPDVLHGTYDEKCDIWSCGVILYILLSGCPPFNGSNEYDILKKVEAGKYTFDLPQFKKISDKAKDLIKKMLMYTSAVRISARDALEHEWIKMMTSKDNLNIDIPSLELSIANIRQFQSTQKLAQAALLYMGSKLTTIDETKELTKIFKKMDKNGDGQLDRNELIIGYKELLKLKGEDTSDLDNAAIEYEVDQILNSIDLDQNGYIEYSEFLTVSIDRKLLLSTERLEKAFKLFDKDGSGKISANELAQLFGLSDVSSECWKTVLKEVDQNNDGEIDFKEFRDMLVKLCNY
# Chain of L-lactate dehydrogenase (Plasmodium falciparum (isolate CDC / Honduras)) (Q27743 whole entry, looked up): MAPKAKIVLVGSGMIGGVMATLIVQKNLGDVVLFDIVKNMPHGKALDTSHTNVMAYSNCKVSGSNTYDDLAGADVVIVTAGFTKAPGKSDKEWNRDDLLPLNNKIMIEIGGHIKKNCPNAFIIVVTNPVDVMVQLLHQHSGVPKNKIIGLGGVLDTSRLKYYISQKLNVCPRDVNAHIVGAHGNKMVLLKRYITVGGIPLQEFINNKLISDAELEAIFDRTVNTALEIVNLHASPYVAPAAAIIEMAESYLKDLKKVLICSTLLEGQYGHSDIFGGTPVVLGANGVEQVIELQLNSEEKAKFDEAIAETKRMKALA
# Chain of Protein kinase 7 (PK7), Plasmodium falciparum 3D7 (PF3D7_0213400) (Q7YTF7 1-343): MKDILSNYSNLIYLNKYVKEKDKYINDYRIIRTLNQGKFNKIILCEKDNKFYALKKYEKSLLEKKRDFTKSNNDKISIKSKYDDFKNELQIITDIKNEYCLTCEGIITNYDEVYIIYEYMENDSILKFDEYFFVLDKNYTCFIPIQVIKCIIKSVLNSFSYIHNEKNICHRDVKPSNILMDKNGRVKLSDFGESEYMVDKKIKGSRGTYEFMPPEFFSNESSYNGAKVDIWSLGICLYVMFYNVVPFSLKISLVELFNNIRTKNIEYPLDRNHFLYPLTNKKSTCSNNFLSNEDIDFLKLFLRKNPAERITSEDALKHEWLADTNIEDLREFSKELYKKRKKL
# Chain of Calcium-dependent protein kinase 1 (Plasmodium falciparum (isolate 3D7)) (P62344 whole entry, looked up): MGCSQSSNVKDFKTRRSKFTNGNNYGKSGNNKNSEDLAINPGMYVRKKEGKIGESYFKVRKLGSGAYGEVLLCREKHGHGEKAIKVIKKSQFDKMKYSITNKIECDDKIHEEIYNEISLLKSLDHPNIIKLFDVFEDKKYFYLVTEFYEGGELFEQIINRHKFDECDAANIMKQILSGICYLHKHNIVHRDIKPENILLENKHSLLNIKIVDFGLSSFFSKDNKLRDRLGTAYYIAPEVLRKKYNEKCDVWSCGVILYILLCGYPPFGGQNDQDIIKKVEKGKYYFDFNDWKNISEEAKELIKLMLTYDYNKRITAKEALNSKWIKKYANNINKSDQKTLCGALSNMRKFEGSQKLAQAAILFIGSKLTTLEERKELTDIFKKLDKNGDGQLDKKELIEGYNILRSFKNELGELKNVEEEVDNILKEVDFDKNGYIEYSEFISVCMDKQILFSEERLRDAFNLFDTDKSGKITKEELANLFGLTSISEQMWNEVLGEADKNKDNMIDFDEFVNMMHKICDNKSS
# Chain of Plasmodium falciparum protein kinase 6 (PK6, PF3D7_1337100) (Q8IDW1 1-305): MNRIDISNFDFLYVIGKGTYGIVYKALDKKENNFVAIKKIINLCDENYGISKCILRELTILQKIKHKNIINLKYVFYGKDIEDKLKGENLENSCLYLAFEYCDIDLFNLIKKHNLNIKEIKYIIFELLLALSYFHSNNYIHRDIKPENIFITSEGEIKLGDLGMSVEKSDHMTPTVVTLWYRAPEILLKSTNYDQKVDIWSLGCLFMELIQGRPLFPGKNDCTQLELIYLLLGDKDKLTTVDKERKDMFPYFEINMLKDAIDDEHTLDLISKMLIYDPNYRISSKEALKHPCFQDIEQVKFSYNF
SMILES,growth inhibition [1],inhibition [2],inhibition [3],growth inhibition [4],outcome [5],outcome [6],outcome [7],outcome [8]
CC(C(=O)NC1CCN(c2ccnc(Nc3ccc(F)cc3)n2)C1)c1ccc(Cl)cc1 (configuration not stated),90% (active),17%,-4%,95% (active),inactive,inactive,inactive,inactive
O=C(c1ccc(-c2cccc(-c3nc4ccc(F)cc4[nH]3)c2)cc1)N1CCCCC1CN1CCC(O)C1 (configuration not stated),-4%,11%,-1%,91% (active),inactive,inactive,inactive,inactive
CC(C)c1ccc(NC(=O)NC2CCN(CCCCCN(C)C(=O)/C=C/c3ccc(Cl)c(Cl)c3)C2)cc1 (configuration not stated),3%,28%,-2%,99% (active),inactive,inactive,inactive,inactive
COc1ccccc1NC(=S)N/N=C/c1ccc(O)cc1O,80% (active),35%,-5%,89% (active),inactive,inactive,inactive,inactive
